High-throughput results (PubChem BioAssay)
Sampled rows, rich in hits. Any-hit rate of the full collection: about 8.2%.
MCF10A rerep – DNA re-replication induction in MCF 10a cells | MCF 10A DNA re-replication, Hoechst nuclear intensity, 48 h | Potency, µM (top dose mostly 46.1 µM), without a hit: at the top dose activity, positive = re-replication, most hits filed as activators | 350,000 compounds, 2.9% hits; note: % of control where 0% means no effect; nearly all actives have a fitted effect of over 50% in size
SW480 rereplic – DNA re-replication induction in SW480 cells | Potency, µM (highest dose often 46.1 µM), without a hit: at the highest dose re-replication activation, usual class: activators | AID 624297 | SW480 DNA re-replication, Hoechst DNA content imaging, 48 h | 340,000 compounds, 1.8% hits; note: % of control where 0% means no effect; nearly all actives have a fitted effect of over 55% in size
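Compounds, transferred as 23 nL by pin tool, were incubated with cells for 48 hr; DNA content per nucleus was then quantified by Hoechst staining and fluorescence plate imaging.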
KB-3-1 tox – kills parental KB-3-1 adenocarcinoma cells; KB-3-1 viability, CellTiter-Glo ATP luminescence, 72 h; 400,000 compounds, 1.4% hits; Potency, µM (highest dose often 46.1 µM), usual class: cytotoxic; AID 1347075; note: % is set by controls: 0 for no effect and ±100 for the full control effect; nearly all actives have a fitted effect of over 60% in size
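Cells are dispensed, compounds pinned in, plates held at 37 °C for 72 h, then CellTiter-Glo is added and luminescence read after 10 minutes. Cell line: parental KB-3-1 in phenol-red-free DMEM, 10% FBS.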
ELG1 repair inh – inhibitors of ELG1-dependent DNA repair in HEK293T cells | HEK293T ELG1-luciferase reporter, luminescence, 16 h; DNA damage induced by 5-fluorouridine | Potency, µM (highest dose often 46.1 µM), inactives show at the top dose activity change, negative = inhibition, usual class: inhibitors | 330,000 compounds, 2.3% hits | AID 504467; note: % is set by controls: 0 for no effect and ±100 for the full control effect; nearly all actives have a fitted effect of over 55% in size
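DMSO vehicle served as the neutral condition. Each well held 2,000 cells given 5-fluorouridine plus compound; after 16 hr at 37 °C/5% CO2, ONE-Glo was added and luciferase measured 30 min later.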
KB-V1 cytotox – kills drug-selected multidrug resistant KB-V1 cells; Potency, µM (titrated, usually from 46.1 µM), actives largely listed as cytotoxic; KB-V1 MDR cells viability, CellTiter-Glo, 72 h; 400,000 compounds, 3.4% hits; note: % is set by controls: 0 for no effect and ±100 for the full control effect; nearly all actives have a fitted effect of over 60% in size
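Cells of the MDR subline KB-V1 are plated, dosed with compound at multiple concentrations, and incubated 72 h at 37 degrees C; CellTiter-Glo is then added and luminescence read after 10 min.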
Numbers without * were called inactive; [ ] = dose if it differs, or a comment. Calls come from the whole dose curve; as a rule, active = well fitted curve in the direction sought with a large enough effect; inconclusive = small, poorly fitted or top-dose-only effect, or another doubt; inactive = no such curve, though single readings can be large; an effect the other way counts as inactive or inconclusive. Potency is the fitted concentration of half-maximal effect.

For CC(C)(C)CC(=O)Nc1nnc2n1CCS2 the results were KB-3-1 tox inactive and KB-V1 cytotox inactive.
Screening CSc1cccc(NC(=O)CN(c2cccc(C)c2)S(C)(=O)=O)c1 returned MCF10A rerep 2%, SW480 rereplic 2%, KB-3-1 tox inactive, ELG1 repair inh -6% and KB-V1 cytotox inactive.
C=CC[C@@H](CC(=O)N[C@H](CO)Cc1ccccc1)C(=O)N[C@H](COC(=O)[C@@H](CC=C)CC(=O)OC(C)(C)C)Cc1ccccc1 was read as MCF10A rerep 4%, SW480 rereplic 46%[9.22 µM], KB-3-1 tox inconclusive, ELG1 repair inh -6% and KB-V1 cytotox inactive.
`COc1ccc(-c2cc([C@H]3[C@H]4C=CC[C@@H](C)[C@@H]4C(=O)N3Cc3ccccc3)ccc2F)cc1` gave MCF10A rerep inconclusive, SW480 rereplic -8%[9.22 µM], KB-3-1 tox 16µM*, ELG1 repair inh -7% and KB-V1 cytotox inconclusive.
For C=CCOC(=O)C1=C[C@H](c2coc3ccccc3c2=O)C[C@H](OCc2ccc(CO)cc2)O1 the results were MCF10A rerep -4%, SW480 rereplic -10%, KB-3-1 tox inactive, ELG1 repair inh 8.2µM* and KB-V1 cytotox inactive.
Screening COc1ccccc1N(C)S(=O)(=O)c1ccc(C(=O)N2CCC2)cc1 returned MCF10A rerep 11%, SW480 rereplic 11%, KB-3-1 tox inactive, ELG1 repair inh 17% and KB-V1 cytotox inconclusive.
`CC12CC(c3ccccc3O1)N(C(=O)c1ccco1)C(=S)N2c1ccccc1` (stereo not drawn) gave MCF10A rerep 23µM*, SW480 rereplic 18%, KB-3-1 tox inactive, ELG1 repair inh -3% and KB-V1 cytotox inactive.
Screening COC(=O)c1cc(CNC(=O)c2sccc2-c2ccccc2)ccc1OC returned MCF10A rerep -7%, SW480 rereplic -8%, KB-3-1 tox inactive, ELG1 repair inh inconclusive and KB-V1 cytotox inactive.
`CCCn1nc(NC(=O)c2ccco2)c2cc3ccccc3nc21` gave MCF10A rerep 16µM*, SW480 rereplic 18µM*, KB-3-1 tox inconclusive, ELG1 repair inh inconclusive and KB-V1 cytotox inconclusive.
Screening CCc1ccc(OCCCC(=O)Nc2cccc(C(=O)O)c2)cc1 returned MCF10A rerep 6%, SW480 rereplic 23µM*, KB-3-1 tox inactive, ELG1 repair inh 3% and KB-V1 cytotox inactive.
Screening CC(=O)c1c(C)oc2c1cc(NS(=O)(=O)c1ccc(C(C)(C)C)cc1)c1ccccc12 returned KB-3-1 tox inactive and KB-V1 cytotox inactive.
Screening Cc1ccc(-c2nc3ccccc3c(=O)n2NC(=O)COc2ccccc2)cc1 returned MCF10A rerep -1%, SW480 rereplic -12%, KB-3-1 tox inactive, ELG1 repair inh -9% and KB-V1 cytotox inconclusive.
For COc1cc2ccccc2cc1C(=O)Nc1ccc(Cc2ccncc2)cc1 the results were MCF10A rerep 21µM*, SW480 rereplic 18µM*, KB-3-1 tox 18µM*, ELG1 repair inh 0% and KB-V1 cytotox 9.2µM*.
For COc1ccc(OC)c(C2C(C(=O)c3cc4ccccc4o3)=C(O)C(=O)N2c2cc(C)on2)c1 (stereo not drawn) the results were MCF10A rerep 8%, SW480 rereplic 2%, KB-3-1 tox inconclusive, ELG1 repair inh -1% and KB-V1 cytotox 3.7µM*.
Screening O=C(O)C[CH2][Ge](=[O])[O][Ge](=[O])[CH2]CC(=O)O returned MCF10A rerep 0% and SW480 rereplic 5%.
Screening CCCCOc1ccccc1C(=O)NNC(=S)NC(=O)c1ccccc1[N+](=O)[O-] returned MCF10A rerep 22%, SW480 rereplic inconclusive, KB-3-1 tox inconclusive, ELG1 repair inh 4% and KB-V1 cytotox inconclusive.
`CCc1ccc(-c2cc(C)no2)cc1S(=O)(=O)NCc1ccc(OC)cc1` gave KB-3-1 tox 3.3µM* and KB-V1 cytotox 3.7µM*.
`CCCNC(=O)C1(C)CCN(Cc2ccc(Oc3ccccc3)cc2)C1` (stereo not drawn) gave KB-3-1 tox inactive and KB-V1 cytotox inactive.
Screening Cc1ccc(S(=O)(=O)N2CCN(C(=O)C3COc4ccccc4O3)CC2)cc1C (stereo not drawn) returned MCF10A rerep 12%, SW480 rereplic 1%, KB-3-1 tox inactive, ELG1 repair inh -16% and KB-V1 cytotox 9.2µM*.
